Most compounds without a hit are left out; they make up all but 21% or so of the library.
IL-1B inflam inh: inflammasome signaling inhibition, IL-1 beta readout; THP-1 LPS/ATP IL-1B secretion, AlphaLISA, 16 h; active compounds read low; activity change, % at 57.5 µM; 360,000 tested, 4.7% active; AID 743279; in the data active means activity change below about -50%; inconclusive means mostly about -30% to -49%
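Secreted IL-1B measured by AlphaLISA bead assay after 16 h compound exposure of THP-1 cells; compounds (final up to 57.5 uM) added 1 h before LPS (250 ng/mL) and ATP (1.25 mM) stimulation; lower signal means less secretion.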
RORgamma inh: blocks mouse ROR gamma transcriptional activity; Drosophila S2 Gal4-RORgamma UAS-luciferase reporter, 20 h; P51450; 310,000 tested, 5.4% active; Potency, µM (titrated, usually from 53.6 µM), for the others: top-dose activity change, negative = inhibition, actives largely listed as inhibitors; AID 2551; further: potency means the concentration at half of the fitted maximal effect; nearly all actives have a fitted effect of over 60% in size
Target sequence (P51450 whole entry, looked up, the tested form may be a part): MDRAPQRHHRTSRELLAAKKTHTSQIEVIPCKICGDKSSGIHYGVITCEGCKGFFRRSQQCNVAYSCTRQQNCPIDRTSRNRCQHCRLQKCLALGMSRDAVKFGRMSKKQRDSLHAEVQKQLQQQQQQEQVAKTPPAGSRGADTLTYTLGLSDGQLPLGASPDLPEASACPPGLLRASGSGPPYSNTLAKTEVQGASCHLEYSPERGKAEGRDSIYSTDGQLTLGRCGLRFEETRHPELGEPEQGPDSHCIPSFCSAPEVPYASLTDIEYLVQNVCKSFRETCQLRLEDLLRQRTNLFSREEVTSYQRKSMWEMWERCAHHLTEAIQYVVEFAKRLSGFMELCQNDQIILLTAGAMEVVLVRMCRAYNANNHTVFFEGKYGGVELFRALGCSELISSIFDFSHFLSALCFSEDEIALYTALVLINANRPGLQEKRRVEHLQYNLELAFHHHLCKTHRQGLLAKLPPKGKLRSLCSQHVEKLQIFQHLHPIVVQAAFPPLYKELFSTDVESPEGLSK
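Luciferase reporter read in Schneider cells carrying Gal4-RORγ (mouse) and UAS-Photinus luciferase; cells given compound 1 h before 700 uM copper sulfate induction, then incubated 20 h at ambient temperature.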
ELG1 repair inh: inhibitors of ELG1-dependent DNA repair in HEK293T cells; AID 504467; 330,000 tested, 2.3% active; Potency, µM (top dose mostly 46.1 µM), for the others: top-dose activity change, negative = inhibition, hits mostly inhibitors; HEK293T ELG1-luciferase reporter, luminescence, 16 h; DNA damage induced by 5-fluorouridine; further: potency means the concentration at half of the fitted maximal effect; nearly all actives have a fitted effect of over 55% in size
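HEK293T cells expressing luciferase-tagged ELG1 (2,000/well) received 5-Fluorouridine plus compound or DMSO for 16 hr at 37 °C. Luciferase was read by ONE-Glo luminescence after 30 min at room temperature.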
DT40 TDP1 CPT: DT40-hTDP1 cell growth loss with CPT; chicken DT40 Tdp1-/-;hTDP1 cells + 20 nM CPT, ATP luminescence, 48 h; Potency, µM (series often up to 46.2 µM), for the others: top-dose activity change, negative = growth inhibition, actives largely listed as inhibitors; 420,000 tested, 12% active; AID 686979; further: potency means the concentration at half of the fitted maximal effect; nearly all actives have a fitted effect of over 55% in size
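Cell growth measured by CellTiter-Glo luminescence after a minimum 48 h, 37 C compound exposure with 20 nM CPT in Tdp1-knockout DT40 cells stably expressing hTDP1, seeded 400/well; qHTS titration format.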
TDP1 cell noCPT: qHTS for Inhibitors of human tyrosyl-DNA phosphodiesterase 1 (TDP1): qHTS in cells in absence of CPT; DT40 Tdp1-/- hTDP1 cells, no CPT, ATP luminescence, 48 h; Potency, µM (top dose mostly 46.2 µM), inactives show at the highest dose activity change, negative = growth inhibition, usual class: inhibitors; 420,000 tested, 15% active; AID 686978, 2013; further: potency means the concentration at half of the fitted maximal effect; nearly all actives have a fitted effect of over 55% in size
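No-CPT arm: Tdp1-/-;hTDP1 DT40 cells (400/well) plus compounds, incubated ≥48 hr at 37 °C. Readout CellTiter-Glo luminescence.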
Gal4-VP16 FLuc: counter-screen for ROR gamma inhibitors: Gal4-VP16 reporter; Potency, µM (titrated, usually from 53.6 µM), without a hit: top-dose activity, negative = inhibition, most hits filed as inhibitors; 310,000 tested, 3.5% active; Drosophila S2 Gal4-VP16 UAS-luciferase, luminescence, 20 h;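 further: Gal4-VP16 expression switched on by copper sulfate through the metallothionein promoter; potency means the concentration at half of the fitted maximal effect; nearly all actives have a fitted effect of over 50% in size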
* marks the source's active call; other numbers are inactive results; ? = inconclusive; · = no result shown; [ ] = another dose, or the depositor's remark. Unless noted, the call rests on the fitted dose curve; in most records, active means well fitted curve in the direction sought with a large enough effect; inconclusive means small, poorly fitted or top-dose-only effect, or another doubt; inactive means no such curve, though single readings can be large; an effect the other way counts as inactive or inconclusive. On the % scale 0 is the no-effect control and ±100 the full control effect.

SMILES | IL-1B inflam inh | RORgamma inh | ELG1 repair inh | DT40 TDP1 CPT | TDP1 cell noCPT | Gal4-VP16 FLuc
COc1ccc(-c2cc(NC(C)=O)c3ncc(-c4ccccc4)n3c2)c(OC)c1 | -26 | · | · | ? | -83% | ·
COc1ccc(CCn2c(C3CCCCC3)nc3c(c(=O)c4ccccc4n3C)c2=O)cc1OC | 5 | -20% | ? | ? | ? | -4%
CN(C)C=Nc1ccc2nc3c(cc2c1)[nH]c1ccccc13 | 16 | ? | ? | ? | 12µM* | ?
O=C(c1ccccc1)c1coc(-c2ccccc2)c1 | -3 | · | · | ? | ? | ·
CC(C)NC(=O)NC(=O)COC(=O)c1c2c(nc3ccccc13)CCC2 | ? | 26% | 23µM* | 9.2µM* | 13µM* | 0%
COC(=O)C1=C(CS(=O)(=O)c2cc(Cl)ccc2OC)NC(=O)NC1c1ccccc1 (stereo not given) | · | · | · | -25% | ? | ·
CN(C)c1ccc(-c2cc(NCc3ccccc3)ncn2)cc1 | · | 8% | · | ? | ? | ?
CC(Sc1nnc(-c2cccnc2)o1)C(=O)NC1CCCCC1 (stereo not given) | 7 | · | -1% | -2% | 0% | ·
COc1ccc(NC(=O)Nc2ccc(F)cc2)cn1 | -3 | 0% | -11% | 16µM* | 7.3µM* | -22%
CCCCNc1c(-c2cccc(OC)c2)nc2nc(C)cc(C)n12 | 22 | · | · | 18µM* | 16µM* | ·
Cc1ccc(-c2cc(-c3cccc(F)c3)n[nH]2)c(O)c1 | -12 | 11µM* | ? | -10% | ? | 10µM*
CC1CCCCN1C(=S)Nc1ccc(OC(F)F)cc1 (stereo not given) | -14 | -43% | 0% | ? | ? | -7%
Nc1[nH]nc2ncc3cc4ccccc4nc3c12 | -95* | -23% | -5% | 18µM* | 9.2µM* | -6%
COc1ccc(S(=O)(=O)N2CCOCC2)cc1NC(=O)Cc1cccs1 | 0 | · | 5% | 14% | -2% | ·
COc1ccc(N2CCN(C(=O)c3nc(-c4ccc(Cl)cc4)n4c3CCCCC4)CC2)cc1 | · | · | · | ? | 21µM* | ·
COc1ccc(CN2CCC[C@]3(N[C@H](c4ccc(C)cc4)[C@@H]4C(=O)N(Cc5ccccc5)C(=O)[C@@H]43)C2=O)cc1 | -22 | · | · | ? | ? | ·
C[C@H](CO)N1C[C@H](C)[C@@H](CN(C)C(=O)Nc2ccccc2)Oc2ccc(NC(=O)Cn3cnnn3)cc2C1=O | 17 | · | 30% | 12% | 11% | ·
Cc1c(C(=O)N2CCCC2)sc2ncnc(NCCN(C)C)c12 | · | · | · | -3% | -11% | ·
S=c1[nH]c2ccc(Cc3ccc4[nH]c(=S)[nH]c4c3)cc2[nH]1 | -16 | 2% | ? | 0% | -16% | -11%
Cn1nc(-c2ccccc2)c(N2CCCCC2)cc1=O | -5 | -30% | ? | -4% | ? | 9%
OCC[C@@H]1C[C@H](O)[C@@H](O)[C@@]2(OCCCc3cc(Cl)ccc32)O1 | -19 | · | · | -4% | -3% | ·
Cc1ccc(-c2cn3c(n2)sc2cc(C(=O)NCCCc4ccccc4)ccc23)c(C)c1 | · | · | · | 23µM* | 18µM* | ·
CCN1CCC(N(Cc2ccc(F)cc2)C(=O)Nc2cccc(C(F)(F)F)c2)CC1 | · | · | · | 16µM* | 16µM* | ·
COCCCNC(=O)c1sc2ncn(CC(=O)Nc3ccc(C)c(Cl)c3)c(=O)c2c1C | 17 | ? | ? | ? | 21µM* | -11%
COc1ccc(NC(=O)CNC(=O)c2ccc([N+](=O)[O-])cc2)cc1 | 16 | -12% | -3% | 7% | 13% | 5%
SMILES | IL-1B inflam inh | RORgamma inh | ELG1 repair inh | DT40 TDP1 CPT | TDP1 cell noCPT | Gal4-VP16 FLuc
Fc1ccc(-n2cc(-c3ccccc3)c3c(=S)nc[nH]c32)cc1 | 26 | 1.3µM* | -20% | ? | ? | 1µM*
CCOC(=O)c1c(NC(=O)c2cc3nc(-c4ccccc4)cc(C(F)(F)F)n3n2)sc2c1CCC(C)C2 (stereo not given) | · | · | · | 23µM* | 18µM* | ·
Cc1cccc(-n2ncc3c2CCCC3NC(=O)CCc2ccncc2)c1C (stereo not given) | 0 | 35% | ? | 12µM* | 6.5µM* | ?
NCCSc1c(-c2ccccc2)[nH]c2ccccc12 | -21 | 13% | -4% | ? | 21µM* | 11%
Nc1nc(NC2CC2)c2ncn([C@H]3C=C[C@@H](CO)C3)c2n1 | · | 1%[10 µM] | · | · | · | -16%
O=c1[nH]c(=O)n([C@H]2C[C@H](O)[C@@H](CO)O2)cc1F | 41 | -29% | -2% | 3.3µM* | 0.037µM* | -20%
CCCC(=O)N1CCN(c2ccc(NC(=O)c3cccs3)cc2)CC1 | -14 | 17% | 5% | -7% | ? | 0%[10 µM]
Cc1ccc(-n2nnnc2SC(C)C(=O)Nc2ccc(Cl)cn2)cc1 (stereo not given) | -57* | -8% | -11% | ? | ? | -16%
O=C(Nc1ccccc1Cl)c1ccc2c(c1)N(Cc1ccc(F)cc1)C(=O)CS2=O (stereo not given) | -6 | 44% | 6% | 16µM* | ? | 17%
CCC(=O)Nc1ccc(S(=O)(=O)N2CCc3ccccc32)cc1 | 33 | 61% | -9% | ? | -27% | -8%
Cc1[nH]c(=O)[nH]c(=S)c1C(=O)Nc1ccc(Cl)c(Cl)c1 | 15 | · | · | 8% | -3% | ·
CCc1ccc(CN(C)Cc2c(C(=O)N3CCOCC3)nc3c(C)cccn23)nc1 | 36 | · | · | ? | ? | ·
CCCCOC(=O)c1ccc(NC(=O)c2cc(Cl)c(Cl)cc2C(=O)O)cc1 | 4 | 19% | 5% | 11% | 8% | 5%
Cc1ccc(N2C(=O)CC(N(CCc3ccccc3)C(=S)Nc3ccc(N(C)C)cc3)C2=O)cc1 (stereo not given) | ? | 15% | 3% | 18µM* | ? | -9%
Cc1ccccc1NC(=O)CSC1=Nc2ccccc2C2=NC(CCC(=O)NCc3ccccc3)C(=O)N12 (stereo not given) | · | · | · | -26% | ? | ·
O=C(NNc1nc2c(F)cccc2s1)c1ccc(F)cc1 | -11 | ? | -12% | ? | ? | -29%
O=C(Cn1cnc(S(=O)(=O)N2CCCCC2)c1)N1CCN(c2ccc([N+](=O)[O-])cc2)CC1 | -2 | -12% | 7% | ? | -24% | 5%

Screening results: PubChem BioAssay, National Center for Advancing Translational Sciences (NCATS)
